Test results: PubChem BioAssay (EPA / NIEHS)
Values joined by “and” are separate entries in the source; they are usually repeats but may differ in a detail not shown here. Equal entries are not always repeated. Some structures have more than one record in an assay (separate samples or runs), and their calls can disagree. Active and inactive are the calls of the source. The calls were made as follows: active = hit-call score of the fitted dose curve at least 0.9, where 1 is the maximum; inactive = score below 0.9.

Key:
[1] = ATG_GLI_CIS: Attagene CIS-FACTORIAL HepG2 Assay for human Zinc Finger Protein GLI1 (AID 2282945); conditions: HepG2, Attagene cis-factorial reporter mRNA, GLI element; actives raise or lower the signal
In short: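 HepG2 cells transiently transfected with cis-promoter multiplexed reporter units report endogenous transcription factor activity. After 24 h chemical exposure, reporter mRNA was quantified by RT-PCR, 6-FAM labelling, HpaI digestion and capillary electrophoresis, with bidirectional fitting against DMSO.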

[2] = ATG_GRE_CIS: Attagene CIS-FACTORIAL HepG2 Assay for human Glucocorticoid Response Elements (GRE) (AID 2282947); conditions: HepG2 GRE cis-reporter, Attagene multiplex mRNA; actives raise or lower the signal
In short: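 HepG2 cells transiently transfected with multiple cis-promoter reporter units measure endogenous TF activity; 24 h compound exposure. Reporter mRNA quantified by RT-PCR, FAM labelling, HpaI digestion and capillary electrophoresis; bidirectional fit vs DMSO baseline.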

[3] = ATG_ISRE_CIS: Attagene CIS-FACTORIAL HepG2 Assay for human Interferon Regulatory Factor 1 (IRF1) binding to an Interferon-Stimulated Response Element (ISRE) (AID 2282948); conditions: HepG2 ISRE cis-reporter (Attagene), mRNA transcription readout; actives raise or lower the signal
In short: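 HepG2 cells transiently transfected with multiplexed cis-promoter reporter units; after 24 h compound exposure, reporter mRNA quantified by RT-PCR, FAM labelling, HpaI digestion and capillary electrophoresis. Bidirectional fit versus DMSO baseline.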

[4] = ATG_M_32_CIS: Attagene CIS-FACTORIAL HepG2 Assay for M32 Transcription Factor (Internal Marker) (AID 2282949); conditions: HepG2 Attagene cis-factorial M32 reporter, mRNA; actives raise or lower the signal;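 also: background control marker of the multiplexed CIS panel rather than a real target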
In short: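 Internal background marker read-out: RT-PCR/capillary electrophoresis fluorescence of reporter transcripts from transiently transfected HepG2 cells after 24 h chemical exposure. Activity fitted bidirectionally relative to DMSO negative control.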

[5] = ATG_M_06_CIS: Attagene CIS-FACTORIAL HepG2 Assay for M06 Transcription Factor (Internal Marker) (AID 2282950); conditions: HepG2 Attagene CIS-FACTORIAL M06 internal marker reporter; actives raise or lower the signal
In short: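 Serves as a background control readout. Transfected HepG2 exposed to compounds for 24 h, then reporter transcripts quantified by fluorescent RT-PCR and capillary electrophoresis. Both directions fitted against DMSO baseline.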

[6] = biological target: Hypoxia-inducible factor 1-alpha (Homo sapiens) (UniProt Q16665); experiment: ATG_HIF1a_CIS: Attagene CIS-FACTORIAL HepG2 Assay for human Hypoxia Inducible Factor 1 (HIF1A) (AID 2282951); conditions: HepG2 Attagene cis-factorial HIF1a reporter transcription; actives raise or lower the signal
In short: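 HepG2 cells transiently transfected with multiplexed cis-promoter reporter units; reporter mRNA read 24 h after dosing by RT-PCR, 6-FAM primer-extension labelling, HpaI digestion and capillary electrophoresis. Bidirectional fit versus DMSO baseline.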

[7] = biological target: Hepatocyte nuclear factor 6 (Homo sapiens) (UniProt Q9UBC0); experiment: ATG_HNF6_CIS: Attagene CIS-FACTORIAL HepG2 Assay for human Hepatocyte Nuclear Factor 6 (HNF6) (AID 2282952); conditions: HepG2 Attagene cis-factorial HNF6 reporter transcription; actives raise or lower the signal
In short: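 HepG2 cells transiently transfected with cis-element-driven multiplexed reporter units measuring endogenous transcription factor activity. After 24 h exposure, reporter mRNA quantified by RT-PCR, FAM-labelled fragments and capillary electrophoresis; bidirectional fitting versus DMSO.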

[8] = biological target: Heat shock factor protein 1 (Homo sapiens) (UniProt Q00613); experiment: ATG_HSE_CIS: Attagene CIS-FACTORIAL HepG2 Assay for human Heat Shock Transcription Factor 1 (HSE) (AID 2282953); conditions: HepG2 HSE cis-reporter, Attagene RNA transcription; actives raise or lower the signal
In short: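 Endogenous transcription factor activity in transiently transfected HepG2, read as reporter mRNA by RT-PCR with fluorescent capillary electrophoresis after 24 h. Gain or loss of signal fitted versus DMSO baseline.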

[9] = ATG_MRE_CIS: Attagene CIS-FACTORIAL HepG2 Assay for human Metal Responsive Element (MRE) (AID 2282954); conditions: HepG2 MRE cis-reporter transcription, Attagene multiplex; actives raise or lower the signal
In short: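 HepG2 cells transiently transfected with multiple cis-element reporter units measure endogenous MTF1-driven transcription. After 24 h compound exposure, reporter mRNA is quantified by RT-PCR with 6-FAM labelling, HpaI digestion and capillary electrophoresis; bidirectional fits versus DMSO.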

[10] = ATG_PBREM_CIS: Attagene CIS-FACTORIAL HepG2 Assay for human Phenobarbital-responsive Enhancer Module (PBREM) (AID 2282955); conditions: HepG2 PBREM cis-reporter, Attagene multiplexed transcription; actives raise or lower the signal
In short: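 HepG2 cells transiently transfected with multiple cis-regulated reporter transcription units; endogenous factor activity at the PBREM element measured as reporter mRNA 24 h after dosing, via RT-PCR and capillary electrophoresis of fluorescent fragments; bidirectional fitting versus DMSO.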

[11] = biological target: Paired box protein Pax-6 (Homo sapiens) (UniProt P26367); experiment: ATG_Pax6_CIS: Attagene CIS-FACTORIAL HepG2 Assay for human Paired Box 6 (PAX6) (AID 2282956); conditions: HepG2 CIS-FACTORIAL PAX6 reporter transcription, RNA readout; actives raise or lower the signal
In short: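 HepG2 cells transiently transfected with multiplexed cis-promoter reporter units (endogenous TF activity) were dosed for 24 h. Reporter mRNA was quantified by RT-PCR, 6-FAM labeling, HpaI digestion and capillary electrophoresis; bidirectional fitting versus DMSO baseline.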

[12] = ATG_PXRE_CIS: Attagene CIS-FACTORIAL HepG2 Assay for human Pregnane X Receptor Element (PXRE) (AID 2282957); conditions: HepG2 Attagene CIS-FACTORIAL PXRE reporter, mRNA; actives raise or lower the signal
In short: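 HepG2 cells transiently transfected with cis-element-driven multiplexed reporter units; after 24 h chemical exposure, reporter mRNA measured by RT-PCR, 6-FAM labelling, HpaI digestion and capillary electrophoresis. Bidirectional fitting relative to DMSO.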

[13] = ATG_RORE_CIS: Attagene CIS-FACTORIAL HepG2 Assay for human RAR-related Orphan Receptor Element (RORE) (AID 2282959); conditions: HepG2 Attagene cis-factorial RORE reporter, mRNA; actives raise or lower the signal
In short: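 HepG2 cells transiently transfected with multiple cis-element reporter transcription units, exposed to chemical for 24 h. Reporter mRNA quantified by RT-PCR, 6-FAM primer-extension labeling, HpaI digestion and capillary electrophoresis; bidirectional fit versus DMSO baseline.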

[14] = ATG_Sox_CIS: Attagene CIS-FACTORIAL HepG2 Assay for human SRY-box transcription factor (SOX) (AID 2282960); conditions: HepG2 Attagene cis-factorial SOX reporter, mRNA; actives raise or lower the signal
In short: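 HepG2 cells transiently transfected with cis-element-driven multiple reporter transcription units, dosed 24 h; reporter mRNA measured by RT-PCR, FAM labelling, HpaI digestion and capillary electrophoresis. Bidirectional fit versus DMSO baseline.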

[15] = biological target: Transcription factor Sp1 (Homo sapiens) (UniProt P08047); experiment: ATG_Sp1_CIS: Attagene CIS-FACTORIAL HepG2 Assay for human Specificity Protein 1 (Sp1) (AID 2282961); conditions: HepG2 Sp1 cis-reporter transcription, actives raise or lower the signal
In short: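 HepG2 cells transiently transfected with multiple reporter transcription units driven by cis-regulatory elements; Sp1-responsive reporter mRNA measured 24 h after dosing by RT-PCR and capillary electrophoresis fluorescence, fitted bidirectionally against DMSO baseline.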

[16] = ATG_SREBP_CIS: Attagene CIS-FACTORIAL HepG2 Assay for human Sterol Regulatory Element Binding (SREBP) (AID 2282962); conditions: HepG2 Attagene cis-factorial SREBP reporter, mRNA; actives raise or lower the signal
In short: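 HepG2 cells transiently transfected with multiplexed cis-element reporter units report endogenous transcription factor activity. After 24 h of chemical exposure, reporter mRNA was quantified by RT-PCR, 6-FAM labelling, HpaI digestion and capillary electrophoresis; bidirectional fits used DMSO as baseline.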

[17] = biological target: Signal transducer and activator of transcription 3 (Homo sapiens) (UniProt P40763); experiment: ATG_STAT3_CIS: Attagene CIS-FACTORIAL HepG2 Assay for human Signal Transducer and Activator of Transcription 3 (STAT3) (AID 2282963); conditions: HepG2, Attagene cis-factorial STAT3 reporter transcription; actives raise or lower the signal
In short: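 HepG2 cells transiently transfected with cis-element-driven multiple reporter transcription units; after 24 h chemical exposure, reporter mRNA measured by RT-PCR, 6-FAM primer-extension labelling, HpaI digestion and capillary electrophoresis. Bidirectional fitting versus DMSO baseline.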

[18] = ATG_TA_CIS: Attagene CIS-FACTORIAL HepG2 Assay for human TA Basal Promoter (AID 2282964); conditions: HepG2 Attagene CIS-factorial TA basal promoter reporter; actives raise or lower the signal
In short: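 Background-control readout: TA basal promoter reporter mRNA, fitted in both directions relative to DMSO. Measured by RT-PCR and capillary electrophoresis 24 hours after treating HepG2 human liver cells transiently carrying multiplexed cis-regulated reporter constructs.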

[19] = ATG_PPRE_CIS: Attagene CIS-FACTORIAL HepG2 Assay for human Peroxisome Proliferator-activated Response Element (PPRE) (AID 2282958); conditions: HepG2 PPRE cis-element reporter, Attagene transcription factor profiling; actives raise or lower the signal
In short: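 HepG2 cells transiently transfected with multiplexed cis-element reporter units measure endogenous transcription factor activity. After 24 h compound exposure, reporter mRNA is quantified by RT-PCR, 6-FAM labeling, HpaI digestion and capillary electrophoresis; bidirectional fits are made against DMSO baseline.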

[20] = biological target: Bile acid receptor (Homo sapiens) (UniProt Q96RI1); experiment: ATG_IR1_CIS: Attagene CIS-FACTORIAL HepG2 Assay for human Nuclear Receptor Subfamily 1 Group H Member 4 (NR1H4), IR1 submotif (AID 2282946); conditions: IR1 reporter transcription, actives raise or lower the signal
In short: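 Transient MRTU transfection, HepG2; 24 h dosing; RNA → RT-PCR → 6-FAM primer extension → HpaI digest → capillary electrophoresis fluorescence. Gain/loss of signal fitted relative to DMSO.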

Measured: AC50

Chain of Bile acid receptor (Homo sapiens) (Q96RI1 whole entry, looked up): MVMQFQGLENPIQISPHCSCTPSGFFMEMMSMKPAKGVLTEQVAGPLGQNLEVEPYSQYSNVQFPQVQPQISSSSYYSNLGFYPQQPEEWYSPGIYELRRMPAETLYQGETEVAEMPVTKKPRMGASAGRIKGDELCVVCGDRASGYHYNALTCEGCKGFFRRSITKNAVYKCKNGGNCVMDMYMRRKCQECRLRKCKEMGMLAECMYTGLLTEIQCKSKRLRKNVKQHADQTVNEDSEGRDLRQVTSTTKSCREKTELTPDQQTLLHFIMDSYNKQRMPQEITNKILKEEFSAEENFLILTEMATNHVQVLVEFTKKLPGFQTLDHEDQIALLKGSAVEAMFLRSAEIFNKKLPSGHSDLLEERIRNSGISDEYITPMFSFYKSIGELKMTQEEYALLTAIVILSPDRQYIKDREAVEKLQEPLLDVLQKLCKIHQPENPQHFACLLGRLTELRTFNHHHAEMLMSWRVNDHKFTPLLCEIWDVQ
Chain of Paired box protein Pax-6 (Homo sapiens) (P26367 whole entry, looked up): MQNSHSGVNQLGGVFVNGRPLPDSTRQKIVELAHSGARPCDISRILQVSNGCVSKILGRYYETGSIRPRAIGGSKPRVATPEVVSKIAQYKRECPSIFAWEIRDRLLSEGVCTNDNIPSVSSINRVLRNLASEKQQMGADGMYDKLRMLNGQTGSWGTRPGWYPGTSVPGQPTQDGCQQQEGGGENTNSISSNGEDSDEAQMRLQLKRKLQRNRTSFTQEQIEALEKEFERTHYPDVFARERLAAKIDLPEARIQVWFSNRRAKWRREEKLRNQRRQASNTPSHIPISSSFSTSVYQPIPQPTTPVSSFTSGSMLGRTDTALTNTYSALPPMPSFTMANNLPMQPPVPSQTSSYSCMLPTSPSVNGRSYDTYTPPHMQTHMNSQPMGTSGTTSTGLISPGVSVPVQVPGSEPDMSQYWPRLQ
Chain of Signal transducer and activator of transcription 3 (Homo sapiens) (P40763 whole entry, looked up): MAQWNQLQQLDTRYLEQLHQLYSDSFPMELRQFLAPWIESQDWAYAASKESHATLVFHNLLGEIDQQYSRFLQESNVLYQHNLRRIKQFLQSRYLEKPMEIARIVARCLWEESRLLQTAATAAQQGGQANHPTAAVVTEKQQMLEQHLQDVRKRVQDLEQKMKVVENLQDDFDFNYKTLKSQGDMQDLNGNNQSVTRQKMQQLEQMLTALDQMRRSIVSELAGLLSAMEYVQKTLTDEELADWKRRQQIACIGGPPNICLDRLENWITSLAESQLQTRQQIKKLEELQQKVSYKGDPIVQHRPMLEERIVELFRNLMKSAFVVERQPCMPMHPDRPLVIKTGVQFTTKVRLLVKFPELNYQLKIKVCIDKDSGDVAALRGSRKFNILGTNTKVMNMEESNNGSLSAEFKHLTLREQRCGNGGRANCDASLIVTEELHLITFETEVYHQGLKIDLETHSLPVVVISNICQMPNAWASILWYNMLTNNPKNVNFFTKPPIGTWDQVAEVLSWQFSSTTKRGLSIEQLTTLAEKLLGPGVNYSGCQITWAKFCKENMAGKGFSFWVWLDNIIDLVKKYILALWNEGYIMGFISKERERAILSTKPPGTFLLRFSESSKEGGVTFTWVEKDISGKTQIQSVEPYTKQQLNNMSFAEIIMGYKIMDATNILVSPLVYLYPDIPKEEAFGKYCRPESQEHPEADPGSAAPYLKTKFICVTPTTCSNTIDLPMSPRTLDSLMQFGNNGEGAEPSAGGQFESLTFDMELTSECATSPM
Chain of Transcription factor Sp1 (Homo sapiens) (P08047 whole entry, looked up): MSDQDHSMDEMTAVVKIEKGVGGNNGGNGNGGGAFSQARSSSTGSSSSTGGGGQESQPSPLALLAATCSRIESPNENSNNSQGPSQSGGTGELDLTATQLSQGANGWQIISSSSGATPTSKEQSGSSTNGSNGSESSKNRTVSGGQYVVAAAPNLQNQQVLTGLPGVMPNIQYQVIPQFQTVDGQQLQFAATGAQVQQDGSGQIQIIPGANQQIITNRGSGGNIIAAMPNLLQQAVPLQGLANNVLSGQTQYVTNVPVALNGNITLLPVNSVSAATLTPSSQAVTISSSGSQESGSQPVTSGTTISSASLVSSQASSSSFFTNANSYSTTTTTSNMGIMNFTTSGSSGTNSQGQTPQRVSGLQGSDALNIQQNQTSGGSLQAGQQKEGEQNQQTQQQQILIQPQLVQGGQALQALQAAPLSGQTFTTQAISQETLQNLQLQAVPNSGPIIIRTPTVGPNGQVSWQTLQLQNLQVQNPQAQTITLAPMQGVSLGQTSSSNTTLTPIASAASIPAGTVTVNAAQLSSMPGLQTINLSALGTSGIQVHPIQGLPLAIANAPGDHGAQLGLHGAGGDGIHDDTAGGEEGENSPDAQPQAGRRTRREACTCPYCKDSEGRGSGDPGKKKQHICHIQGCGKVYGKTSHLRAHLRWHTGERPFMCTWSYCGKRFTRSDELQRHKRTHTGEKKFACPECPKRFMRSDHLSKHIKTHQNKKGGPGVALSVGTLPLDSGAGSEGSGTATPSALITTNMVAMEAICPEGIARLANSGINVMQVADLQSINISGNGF
Chain of Hypoxia-inducible factor 1-alpha (Homo sapiens) (Q16665 whole entry, looked up): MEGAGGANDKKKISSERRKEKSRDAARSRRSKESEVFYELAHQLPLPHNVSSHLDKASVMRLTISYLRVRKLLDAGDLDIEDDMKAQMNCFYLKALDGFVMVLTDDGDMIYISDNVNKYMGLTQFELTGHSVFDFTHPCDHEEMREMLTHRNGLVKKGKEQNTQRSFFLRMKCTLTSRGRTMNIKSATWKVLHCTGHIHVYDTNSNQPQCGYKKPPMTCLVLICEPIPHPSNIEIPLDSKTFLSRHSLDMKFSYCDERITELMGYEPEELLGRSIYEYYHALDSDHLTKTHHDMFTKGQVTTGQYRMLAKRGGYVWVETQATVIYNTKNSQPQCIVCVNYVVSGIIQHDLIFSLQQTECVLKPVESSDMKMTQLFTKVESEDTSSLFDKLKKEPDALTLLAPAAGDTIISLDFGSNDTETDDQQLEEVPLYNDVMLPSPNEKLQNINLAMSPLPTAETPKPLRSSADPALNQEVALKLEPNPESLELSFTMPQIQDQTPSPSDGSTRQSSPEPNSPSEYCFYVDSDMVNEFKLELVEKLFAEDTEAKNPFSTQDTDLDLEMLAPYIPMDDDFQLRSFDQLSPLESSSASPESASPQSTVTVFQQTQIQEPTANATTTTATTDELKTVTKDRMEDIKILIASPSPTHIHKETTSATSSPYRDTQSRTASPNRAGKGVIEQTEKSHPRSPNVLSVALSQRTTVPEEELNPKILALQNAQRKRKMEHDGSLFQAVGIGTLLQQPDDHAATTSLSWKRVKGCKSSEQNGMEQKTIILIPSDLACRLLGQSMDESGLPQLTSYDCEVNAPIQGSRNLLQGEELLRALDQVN
Chain of Heat shock factor protein 1 (Homo sapiens) (Q00613 whole entry, looked up): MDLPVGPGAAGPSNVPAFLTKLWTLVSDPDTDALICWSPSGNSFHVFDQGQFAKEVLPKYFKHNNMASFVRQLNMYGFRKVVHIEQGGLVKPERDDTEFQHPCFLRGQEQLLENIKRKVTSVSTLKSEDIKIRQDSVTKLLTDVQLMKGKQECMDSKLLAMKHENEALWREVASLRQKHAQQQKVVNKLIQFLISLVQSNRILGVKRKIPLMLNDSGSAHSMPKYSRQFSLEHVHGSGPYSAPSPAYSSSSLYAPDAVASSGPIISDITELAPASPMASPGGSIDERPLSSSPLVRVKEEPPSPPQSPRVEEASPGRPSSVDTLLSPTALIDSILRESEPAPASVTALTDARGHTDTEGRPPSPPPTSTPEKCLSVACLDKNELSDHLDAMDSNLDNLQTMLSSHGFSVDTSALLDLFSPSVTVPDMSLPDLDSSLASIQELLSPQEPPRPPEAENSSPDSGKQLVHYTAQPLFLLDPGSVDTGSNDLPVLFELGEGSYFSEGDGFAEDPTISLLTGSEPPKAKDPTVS
Chain of Hepatocyte nuclear factor 6 (Homo sapiens) (Q9UBC0 whole entry, looked up, the tested form may be a part): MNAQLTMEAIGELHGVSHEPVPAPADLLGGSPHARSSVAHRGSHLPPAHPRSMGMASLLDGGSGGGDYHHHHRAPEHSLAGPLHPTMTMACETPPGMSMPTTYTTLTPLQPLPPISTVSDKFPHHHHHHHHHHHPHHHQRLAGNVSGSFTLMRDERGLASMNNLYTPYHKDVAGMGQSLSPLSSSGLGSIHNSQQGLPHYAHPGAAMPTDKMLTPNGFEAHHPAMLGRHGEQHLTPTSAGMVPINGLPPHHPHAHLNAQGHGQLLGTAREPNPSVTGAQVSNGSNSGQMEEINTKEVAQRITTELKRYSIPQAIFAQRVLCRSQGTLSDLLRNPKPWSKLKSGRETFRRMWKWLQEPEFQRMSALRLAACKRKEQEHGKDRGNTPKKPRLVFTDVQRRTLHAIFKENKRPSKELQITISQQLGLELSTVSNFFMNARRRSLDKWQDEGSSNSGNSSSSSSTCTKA

CCc1cccc(CC)c1N
active: [12] 27.7 µM
not listed: [19] | [20]
inactive: all other assays above

OCCOCCOCCO
not listed: [19] | [20]
inactive: all other assays above

c1ccc2ncccc2c1
not listed: [20]
inactive: all other assays above

OCc1c[nH]c2ccccc12
active: [3] 27.1 µM and 140 µM and 32.2 µM | [6] 2.91 µM and 19.8 µM and 1.45 µM | [8] 176 µM [middle of 5 runs] | [10] 5.11 µM [middle of 4 runs] | [11] 6.46 µM and 23.1 µM and 38.2 µM | [12] 2.76 µM [middle of 5 runs] | [13] 2.51 µM [middle of 5 runs]
inactive: [1] | [20] | [3] | [4] | [5] | [6] | [7] | [10] | [11] | [14] | [15] | [16] | [17] | [18]

CNC(C)=O
active: [12] 26.1 µM
not listed: [20]
inactive: all other assays above

CCOc1ccc2[nH]cc(C(=O)NCc3ccccc3)c(=O)c2n1
active: [12] 26.7 µM
not listed: [2]
inactive: all other assays above

CCCc1ccccc1
active: [6] 60.7 µM
not listed: [20]
inactive: all other assays above
